Data published in the supplement of paper PMC12350171.
Structures can show the parent of a compound that is named as a salt.

How the values were obtained:
Conditions in all cases: 20 µM
[1] = tested on: Salmonella enterica typhimurium; assay: growth AUC normalised to DMSO control (fraction of control); higher = less growth inhibition, active = hit call of the paper
Procedure, shortened: (§1)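 Pathogens were passaged twice under anaerobic conditions, then inoculated into pre-reduced mGAM plates at a starting OD578 of 0.01, with compound at 20 μM and 1% DMSO, and sealed with breathable membranes. For Haemophilus parainfluenzae, the medium was supplemented with hemin and NAD. OD578 was read every hour for 24 h in three biological replicates. Growth-curve AUC was calculated by the trapezoidal rule up to the exponential-to-stationary transition and normalised to DMSO controls on the same plate.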

Shigella flexneri = assay: as above
Procedure, shortened: as §1

Vibrio cholerae = assay: as above
Procedure, shortened: as §1

[2] = tested on: Yersinia pseudotuberculosis; assay: as above
Procedure, shortened: as §1

P. vulgatus RND KO = assay: growth AUC normalised to DMSO control (median) (fraction of control); higher = less growth inhibition, active = hit call of the paper
Procedure, shortened: (§2)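 Strains were passaged twice overnight without oxygen, then grown in mGAM in 96-well plates with each approved-drug library compound at 20 μM and 1% DMSO, starting at OD578 0.01. OD578 was read hourly for 24 h inside an anaerobic incubator. Curves were truncated at entry into stationary phase, and the trapezoidal-rule area under the curve was normalised to same-plate vehicle wells. The value is the median across three biological replicates.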

P. vulgatus WT = assay: as above
Procedure, shortened: as §2

[3] = tested on: S. enterica typhimurium WT; assay: as above
Procedure, shortened: as §2

[4] = tested on: S. enterica typhimurium tolC KO; assay: as above
Procedure, shortened: as §2

Measured: growth AUC normalised to DMSO control
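For growth AUC normalised to DMSO control (median) in this document: active when median AUC fell below 0.1.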

CC(C)NCC(O)COc1cccc2[nH]ccc12 (stereo not given) [Pindolol]
inactive: [1] 1.01 | Shigella flexneri 1.04 | Vibrio cholerae 1.03 | [2] 0.978 | P. vulgatus RND KO 1.05 | P. vulgatus WT 1.08 | [3] 1 | [4] 1.01

CCCc1nn(C)c2c(=O)[nH]c(-c3cc(S(=O)(=O)N4CCN(C)CC4)ccc3OCC)nc12 [Sildenafil]
inactive: [1] 1.02 | Shigella flexneri 1.07 | Vibrio cholerae 1.06 | [2] 1.03 | P. vulgatus RND KO 1.02 | P. vulgatus WT 1.02 | [3] 1.02 | [4] 1

O=C1NCCN1CCN1CCC(c2cn(-c3ccc(F)cc3)c3ccc(Cl)cc23)CC1 [Sertindole]
inactive: [1] 1.02 | Shigella flexneri 1.04 | Vibrio cholerae 1.02 | [2] 1.01 | P. vulgatus RND KO 0.833 | P. vulgatus WT 0.905 | [3] 1 | [4] 0.949

CC(C)(C)NC[C@H](O)COc1nsnc1N1CCOCC1 [Timolol maleate salt]
inactive: [1] 0.981 | Shigella flexneri 1.01 | Vibrio cholerae 1.01 | [2] 0.987 | P. vulgatus RND KO 1.01 | P. vulgatus WT 1.01 | [3] 0.999 | [4] 0.999

CCCCC1C(=O)N(c2ccccc2)N(c2ccc(O)cc2)C1=O (stereo not given) [Oxyphenbutazone]
inactive: [1] 0.996 | Shigella flexneri 1.04 | Vibrio cholerae 1.03 | [2] 1 | P. vulgatus RND KO 1.03 | P. vulgatus WT 1.06 | [3] 1.01 | [4] 1.01

CC(CCc1ccccc1)NCC(O)c1ccc(O)c(C(N)=O)c1 (stereo not given) [Labetalol hydrochloride]
inactive: [1] 0.969 | Shigella flexneri 0.945 | Vibrio cholerae 0.972 | [2] 0.988 | P. vulgatus RND KO 1 | P. vulgatus WT 0.988 | [3] 0.99 | [4] 0.986

CC(CN(C)C)CN1c2ccccc2CCc2ccccc21 (stereo not given) [Trimipramine maleate salt]
inactive: [1] 1 | Shigella flexneri 1.05 | Vibrio cholerae 1.07 | [2] 1.01 | P. vulgatus RND KO 1.06 | P. vulgatus WT 1.03 | [3] 1.02 | [4] 0.963

CN(C)CCCN1c2ccccc2CCc2ccccc21 [Imipramine hydrochloride]
inactive: [1] 0.998 | Shigella flexneri 0.994 | Vibrio cholerae 0.935 | [2] 1.01 | P. vulgatus RND KO 1 | P. vulgatus WT 0.998 | [3] 1.02 | [4] 0.984

O=C(NCCN1CCOCC1)c1ccc(Cl)cc1 [Moclobemide]
inactive: [1] 0.981 | Shigella flexneri 0.961 | Vibrio cholerae 0.957 | [2] 1.01 | P. vulgatus RND KO 0.994 | P. vulgatus WT 0.987 | [3] 0.998 | [4] 0.996

CC[N+](C)(C)c1cccc(O)c1 [Edrophonium chloride]
inactive: [1] 1.01 | Shigella flexneri 1 | Vibrio cholerae 1.02 | [2] 0.964 | P. vulgatus RND KO 1.02 | P. vulgatus WT 1.02 | [3] 1.01 | [4] 0.992

CCCC1O[C@@H]2C[C@H]3[C@@H]4CCC5=CC(=O)C=C[C@]5(C)[C@H]4[C@@H](O)C[C@]3(C)[C@]2(C(=O)CO)O1 (stereo not given in full) [Budesonide]
inactive: [1] 0.978 | Shigella flexneri 0.995 | Vibrio cholerae 0.987 | [2] 0.989 | P. vulgatus RND KO 0.968 | P. vulgatus WT 0.999 | [3] 0.991 | [4] 0.984

OC(CCCN1CCCCC1)(c1ccccc1)c1ccccc1 [Diphenidol hydrochloride]
inactive: [1] 0.999 | Shigella flexneri 1 | Vibrio cholerae 1 | [2] 1.01 | P. vulgatus RND KO 1.04 | P. vulgatus WT 1.04 | [3] 1 | [4] 0.987

COc1ccccc1O [Guaiacol]
inactive: [1] 0.991 | Shigella flexneri 0.976 | Vibrio cholerae 0.992 | [2] 0.999 | P. vulgatus RND KO 0.99 | P. vulgatus WT 1 | [3] 0.997 | [4] 1

CCn1cc(C(=O)O)c(=O)c2cnc(N3CCCC3)nc21 [Piromidic acid]
inactive: [1] 0.996 | Shigella flexneri 1.04 | [2] 0.983 | P. vulgatus RND KO 1.06 | P. vulgatus WT 1.03 | [3] 1.02
active: Vibrio cholerae 0.0557 | [4] 0.0548

NC(=O)c1cccnc1 [Nicotinamide]
inactive: [1] 1.02 | Shigella flexneri 1.06 | Vibrio cholerae 1.05 | [2] 1.01 | P. vulgatus RND KO 1.07 | P. vulgatus WT 1.1 | [3] 0.996 | [4] 1.01
